The supplement of paper PMC10338343
± gives the standard deviation.

What was measured:
[1] = system: MILI (PIWIL2) piRISC loaded with L1MC piRNA (26 nt); test: pre-steady-state target cleavage rate (min^-1); guide: L1MC piRNA 5'p-UAACUAAAUACUAUGCAAGCUGUAGG; higher = faster piRNA-guided slicing of the target;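 further: 1 nM active piRISC with 0.1 nM target library at 33 °C single turnover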
Method in brief: (§1)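 At 33 °C in HEPES–potassium acetate buffer, a transcribed, DNA-blocked target RNA library […] was exposed for 0–8 or 0–960 min to 1 nM active affinity-purified piRISC carrying a single synthetic guide, with or without 500 nM GTSF1 partner protein. Uncleaved targets were sequenced and normalised to depth and to weakly complementary targets. With three trials pooled and k3 capped at 0.0001 min^-1, a burst-and-steady-state fit produced the pre-steady-state cleavage rate.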

[2] = system: EfPiwi piRISC loaded with L1MC piRNA (26 nt); test: pre-steady-state target cleavage rate (min^-1); auxiliary factor: 500 nM Ephydatia muelleri Gtsf1; guide: L1MC piRNA 5'p-UAACUAAAUACUAUGCAAGCUGUAGG; MIWI and MILI are mouse PIWI proteins and EfPiwi is from a freshwater sponge; tags in brackets are library labels; higher = faster piRNA-guided slicing of the target
Method in brief: as §1

[3] = auxiliary factor: 500 nM mouse GTSF1

Sequence	pre-steady-state target cleavage rate [1, 3]	pre-steady-state target cleavage rate [2]	pre-steady-state target cleavage rate ([1]; auxiliary factor: none (no GTSF1))
UCCUGCUACAGCUUGCAUAGAUUUAGUUA	0.00937 ± 0.0054	0.00286 ± 0.0015	
UCCUGGAUGAGCUUGCAUAGUAGUUAGUUA	0.158 ± 0.026	0.00781 ± 0.0027	
UCCUGGAUGUCCUUGCAUAGUAUUAUAGUUA	0.122 ± 0.019	0.00424 ± 0.0041	
UCCUCCUACAGGAUGCAUAGUAUUUUCAAA	0.0564 ± 0.017	0.00259 ± 0.0025	
UCCUCCUACAGCUUGCAUAGUAUUUAGAAA	0.18 ± 0.028	0.00581 ± 0.0024	
UCCUCCUACAGCUUGCAUACUAUUAAGUUA	0.0631 ± 0.019	0.00391 ± 0.0027	
UCCUGGUACAGCUUGCAUAGUAUUUUGAUA	0.0966 ± 0.025	0.00381 ± 0.0026	
UCCUGGAUGAGCUUGCAUAGUAUUUAGCUUA	0.104 ± 0.026	0.00409 ± 0.0018	
UCCUGGAUGAGCUUGCAUAGUAUUAAGAAA	0.0183 ± 0.0092	0.004 ± 0.0026	
UCCUGGAUCAGGUUGCAUAGUAUUUAGAUA	0.1 ± 0.023	0.00381 ± 0.0026	
UCCUCCUACAGCUUGCAUAGUAAAUAGUAA	0.119 ± 0.025	0.00375 ± 0.0025	
UCCUCCUACAGCUUGCAUAGUAUUAAGUAA	0.17 ± 0.037	0.00642 ± 0.0035	
UCCUGGAUGUGGAUGCAUAGUAUUUAGAAA	0.013 ± 0.0055	0.00388 ± 0.0027	
UCCUCCUUGAGCUUGCAUAGUAUUUUCAAA	0.0637 ± 0.016	0.00265 ± 0.0021	
UCCUCCUACAGCUUGCAAAGUAUUUAGAAA	0.0823 ± 0.015	0.00344 ± 0.0017	
UCCUGGAUCAGCUUGCAUUGUAUUUAGAAA	0.0362 ± 0.013	0.00264 ± 0.0021	
UCCUCCUACAGCUUGGAUAGUAUUUAGAAA	0.0815 ± 0.017	0.00325 ± 0.0015	
UCCUGGAUGUGCUUGCAUAGUAUUUAGUCUA	0.0182 ± 0.006	0.00336 ± 0.0024	
UCCUCCUACAGCUUGCAUAGUAUUAUCUUA	0.105 ± 0.025	0.00351 ± 0.0027	
UCCUGGAUCAGCUUGCAUAGUAAUUAGAUA	0.0994 ± 0.025	0.00275 ± 0.0021	

Sequence	pre-steady-state target cleavage rate [1, 3]	pre-steady-state target cleavage rate [2]	pre-steady-state target cleavage rate ([1]; auxiliary factor: none (no GTSF1))
UCCUCCAUCAGCUUGCAUAGUAUUUUCAAA	0.0846 ± 0.02	0.00384 ± 0.0024	
UCCUGGAACAGCUUGCGAUAGUAUUUAGUUA	0.00418 ± 0.0033	0.00523 ± 0.0018	
UCCUGCUACAGCUUGCAUAGUUUUAAGUUA	0.0676 ± 0.015	0.00341 ± 0.0017	
UCCUGGUACAGCUUGCAUAGUAUUUUGAAA	0.06 ± 0.022	0.00282 ± 0.0028	
UCCUCCUACAGCUUGCAUACGUAUUUAGUUA	0.00561 ± 0.0046	0.0035 ± 0.0025	
UCCUCCUACAGCUUGCAUAUUAUUUAGUUA	0.0824 ± 0.011	0.0783 ± 0.025	
UCCUGGAAGUCCUUGCAUAGUAUUUAGAAA	0.151 ± 0.03	0.00315 ± 0.0023	
UCCUGGAACAGCUUGCAUAGUAUUUUGAAA	0.0888 ± 0.027	0.00294 ± 0.0022	
UCCUGGAACAGCUUGCAUACUAAUUAGUUA	0.0355 ± 0.0087	0.00305 ± 0.0029	
UCCUGGUACAGCUUGCAUAGUAUUCAGUUA	0.058 ± 0.017	0.00472 ± 0.0022	
UCCUGGAACAGCUUGCAUAGUAUAAUGUUA	0.0834 ± 0.018	0.00416 ± 0.0026	
UCCUCCUACAGCUUGCAUAGUAAUUACAAA	0.18 ± 0.039	0.00353 ± 0.0025	
UCCUGGAUCAGCUUGCAUAGUAUUUGUUA	0.145 ± 0.023	0.00326 ± 0.0029	
UCCUCCUACAGCUUGGAUAGUAUUUAGAUA	0.139 ± 0.019	0.00474 ± 0.0018	
UCCUGCUACAGCUAGCAUAGUAUUUAGUAA	0.212 ± 0.019	0.00623 ± 0.002	
UCCUCCUACAGCUUGCAAAGUAUUUUCAAA	0.0849 ± 0.023	0.00286 ± 0.0028	
UCCUGGAACAGCUUGCAUAGUAAAAAGUUA	0.0663 ± 0.018	0.00324 ± 0.0027	
UCCUGCUACACCUUGCAUAGUAUUUUGUUA	0.1 ± 0.032	0.00317 ± 0.0023	
UCCUCCUACAGCUUGCAUAGUAUAAUGAAA	0.0878 ± 0.019	0.00235 ± 0.0022	
UCCUGCUACAGCUUGCAUAGUAUUUACUAA	0.112 ± 0.024	0.0025 ± 0.0024	

Sequence	pre-steady-state target cleavage rate [1, 3]	pre-steady-state target cleavage rate [2]	pre-steady-state target cleavage rate ([1]; auxiliary factor: none (no GTSF1))
UCCUGCUACAGCUUGCAUACAAUUUAGUUA		0.00307 ± 0.0028	0.00287 ± 0.0025
UCCUCCUACAGCUUGCAUAGUUUAUAGUUA	0.0469 ± 0.011	0.00613 ± 0.0033	
UCCUCGAACAGCUUGCAUAGUAUUUAGAAA	0.137 ± 0.019	0.00534 ± 0.0018	
UCCUGCUACUCCUUGCAUAGUAUUUAGAAA	0.0806 ± 0.019	0.00264 ± 0.002	
UCCUGCUACAGCUUGCUUAGUAUUAAGUUA	0.179 ± 0.026	0.00988 ± 0.0037	
UCCUGGAUGAGCUUGCAUAGCAUUUAGUUA	0.0853 ± 0.016	0.0029 ± 0.0019	
UCCUCCUACAGCUUGCAUAGUAUAAUGUAA	0.046 ± 0.014	0.00413 ± 0.0027	
UCCUCCUACAGCUUGCAUAGUAUGUUAGUUA	0.126 ± 0.022	0.00459 ± 0.0021	
UCCUGGUACAGCUUGCAUACUAUUUAGAAA	0.0227 ± 0.011	0.00236 ± 0.0018	
UCCUGCUACAGCUUGCAUAGUUAAUAGUUA	0.0263 ± 0.0097	0.00347 ± 0.0032	
UCCUGGAUGAGCUAGCAUAGUAUUUAGAAA	0.209 ± 0.049	0.00297 ± 0.0019	
UCCUGGAACAGCUUGCAUAGUAUUUAGAAA	0.0838 ± 0.015	0.00395 ± 0.0012	
UCCUCCUAGAGCUUGCAUAGUUUUUAGUUA	0.0719 ± 0.011	0.00428 ± 0.0017	
UCCUGGAACAGCUUGCAUAGUAUUUUGAUA	0.0833 ± 0.019	0.00265 ± 0.0024	
UCCUGGAACAGCUUGCAAAGUAUUUAGAAA	0.166 ± 0.038	0.00418 ± 0.002	
UCCUCCUACAGCUUGGAUAGAAUUUAGUUA	0.0614 ± 0.015	0.00574 ± 0.0016	
UCCUGCUAGAGCUUGCAUAGUAUUUAGAUA	0.117 ± 0.015	0.00536 ± 0.0018	
UCCUGCUACUGCUUGCAUAGUAUUUAGAAA	0.0315 ± 0.0099	0.00545 ± 0.0023	
UCCUGGUACAGCUUGCAUAGUAAAUAGUUA	0.238 ± 0.038	0.00642 ± 0.0025	
UCCUGGAUCAGCUUGCAUAGUAUUUUGAUA	0.0355 ± 0.013	0.00716 ± 0.003	
